Assay in all cases: DAPPL (digital affinity profiling via proximity ligation, sequencing); 10 mM Tris-HCl pH 7.5, 50 mM NaCl, 1 mM DTT, 4% glycerol, room temperature, 30 min; GST-TFs on glutathione beads, 16-mer random dsDNA library, 0.1% formaldehyde crosslink after washing; high values mean tight binding
Assay [1] addresses T1, FEV (Homo sapiens, UniProt Q99581 1-238).
T1 sequence: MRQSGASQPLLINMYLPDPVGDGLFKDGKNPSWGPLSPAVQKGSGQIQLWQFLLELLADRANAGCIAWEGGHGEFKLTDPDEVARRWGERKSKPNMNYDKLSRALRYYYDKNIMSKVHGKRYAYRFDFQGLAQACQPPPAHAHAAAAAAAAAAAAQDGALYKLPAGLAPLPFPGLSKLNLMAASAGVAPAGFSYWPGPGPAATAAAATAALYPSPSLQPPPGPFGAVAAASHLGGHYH
As to conditions: protein: recombinant; tags: N-terminal GST; dsDNA, one strand shown. An outline of the steps:
(§1)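 In yeast, human transcription factors were expressed with a GST fusion, then pulled down on glutathione beads and given DNA barcodes. Pooled with a tag-only sample, they were exposed to 200 nmole of a 16-mer random double-stranded DNA library (Tris/NaCl/DTT/glycerol buffer, room temperature, 30 min), washed, crosslinked with 0.1% formaldehyde, proximity-ligated using BsaI/T4 ligase for 1 h at 37 °C, PCR-amplified and read on an Illumina NextSeq500. Each hexamer's frequency of reads for a factor, divided by the matching frequency for the tag-only sample, gives the binding signal.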

Assay [2] has as its target ETV5 (Homo sapiens, UniProt P41161 1-510). Particulars: protein: recombinant; tags: N-terminal GST; dsDNA, one strand shown. An outline of the steps: as §1
Assay [3] addresses HSF1 (Homo sapiens, UniProt Q00613 1-529). As to conditions: protein: recombinant; tags: N-terminal GST; chain copies: 3; dsDNA, one strand shown. The procedure, abridged:
as §1

Assay [4] concerns the target T2, SPIC (Homo sapiens, UniProt Q8N5J4 1-248).
T2 sequence: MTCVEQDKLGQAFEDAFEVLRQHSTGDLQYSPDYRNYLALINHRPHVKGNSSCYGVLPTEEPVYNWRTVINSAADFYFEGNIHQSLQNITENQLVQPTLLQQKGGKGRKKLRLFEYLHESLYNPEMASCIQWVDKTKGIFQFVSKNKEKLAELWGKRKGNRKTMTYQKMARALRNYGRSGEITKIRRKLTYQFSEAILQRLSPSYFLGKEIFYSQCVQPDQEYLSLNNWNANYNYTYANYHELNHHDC
Particulars: protein: recombinant; tags: N-terminal GST; dsDNA, one strand shown. An outline of the steps: as §1

Assay [5] deals with ELF4 (Homo sapiens, UniProt Q99607 1-663). As to conditions: protein: recombinant; tags: N-terminal GST; dsDNA, one strand shown. The procedure, abridged:
as §1

Assay [6] has as its target T3, ELK4 (Homo sapiens, UniProt P28324-2 1-405).
T3 sequence: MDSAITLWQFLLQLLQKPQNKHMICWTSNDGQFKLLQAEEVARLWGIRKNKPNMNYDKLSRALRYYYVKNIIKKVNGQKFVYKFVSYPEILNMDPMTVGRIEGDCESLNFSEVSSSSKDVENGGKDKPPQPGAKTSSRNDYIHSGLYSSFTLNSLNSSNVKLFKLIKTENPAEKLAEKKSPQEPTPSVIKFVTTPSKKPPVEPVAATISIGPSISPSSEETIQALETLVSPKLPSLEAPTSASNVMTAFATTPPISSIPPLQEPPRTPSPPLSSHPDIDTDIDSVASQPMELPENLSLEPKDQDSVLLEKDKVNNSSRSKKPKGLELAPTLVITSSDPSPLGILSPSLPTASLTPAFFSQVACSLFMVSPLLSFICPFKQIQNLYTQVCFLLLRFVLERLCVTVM
As to conditions: protein: recombinant; tags: N-terminal GST; dsDNA, one strand shown. An outline of the steps: as §1

Assay [7] deals with T4, ETV2 (Homo sapiens, UniProt O00321 1-342).
T4 sequence: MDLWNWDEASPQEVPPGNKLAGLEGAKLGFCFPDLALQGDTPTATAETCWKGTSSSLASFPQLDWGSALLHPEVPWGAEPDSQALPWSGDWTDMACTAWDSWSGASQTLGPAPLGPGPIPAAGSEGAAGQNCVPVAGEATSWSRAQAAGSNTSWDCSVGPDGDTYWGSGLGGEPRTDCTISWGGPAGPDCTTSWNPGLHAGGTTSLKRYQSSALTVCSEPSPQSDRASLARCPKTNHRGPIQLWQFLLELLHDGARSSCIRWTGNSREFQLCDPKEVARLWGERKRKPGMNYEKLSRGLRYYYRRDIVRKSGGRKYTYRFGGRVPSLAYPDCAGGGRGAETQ
Particulars: protein: recombinant; tags: N-terminal GST; dsDNA, one strand shown. The procedure, abridged: as §1

The target of assay [8] is T5, ELF3 (Homo sapiens, UniProt P78545 1-371).
T5 sequence: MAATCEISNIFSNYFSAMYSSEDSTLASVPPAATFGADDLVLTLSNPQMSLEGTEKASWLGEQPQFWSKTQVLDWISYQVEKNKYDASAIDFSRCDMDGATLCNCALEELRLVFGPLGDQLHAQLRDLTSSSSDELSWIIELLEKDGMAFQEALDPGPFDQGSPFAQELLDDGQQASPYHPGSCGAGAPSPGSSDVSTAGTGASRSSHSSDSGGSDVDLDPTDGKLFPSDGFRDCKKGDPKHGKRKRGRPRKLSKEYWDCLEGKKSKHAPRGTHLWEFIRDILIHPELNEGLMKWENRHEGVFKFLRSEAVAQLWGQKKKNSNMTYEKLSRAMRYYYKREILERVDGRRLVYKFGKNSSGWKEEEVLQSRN
As to conditions: protein: recombinant; tags: N-terminal GST; dsDNA, one strand shown. An outline of the steps:
as §1

The target in assay [9] is CRX (Homo sapiens, UniProt O43186 1-299). Particulars: protein: recombinant; tags: N-terminal GST; dsDNA, one strand shown. The procedure, abridged: as §1
Sequence of CRX (O43186 whole entry): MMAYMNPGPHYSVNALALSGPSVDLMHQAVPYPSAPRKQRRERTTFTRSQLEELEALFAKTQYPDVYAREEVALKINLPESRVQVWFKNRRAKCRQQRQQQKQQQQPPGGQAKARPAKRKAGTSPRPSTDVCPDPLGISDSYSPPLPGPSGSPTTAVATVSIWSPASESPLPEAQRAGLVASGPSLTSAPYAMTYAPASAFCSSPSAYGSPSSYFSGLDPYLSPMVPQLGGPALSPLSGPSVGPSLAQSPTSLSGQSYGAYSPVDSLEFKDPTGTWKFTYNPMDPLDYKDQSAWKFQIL
The target of assay [10] is ETV1 (Homo sapiens, UniProt P50549 1-477). As to conditions: protein: recombinant; tags: N-terminal GST; dsDNA, one strand shown. The procedure, abridged: as §1
Sequence of ETV1 (P50549 whole entry): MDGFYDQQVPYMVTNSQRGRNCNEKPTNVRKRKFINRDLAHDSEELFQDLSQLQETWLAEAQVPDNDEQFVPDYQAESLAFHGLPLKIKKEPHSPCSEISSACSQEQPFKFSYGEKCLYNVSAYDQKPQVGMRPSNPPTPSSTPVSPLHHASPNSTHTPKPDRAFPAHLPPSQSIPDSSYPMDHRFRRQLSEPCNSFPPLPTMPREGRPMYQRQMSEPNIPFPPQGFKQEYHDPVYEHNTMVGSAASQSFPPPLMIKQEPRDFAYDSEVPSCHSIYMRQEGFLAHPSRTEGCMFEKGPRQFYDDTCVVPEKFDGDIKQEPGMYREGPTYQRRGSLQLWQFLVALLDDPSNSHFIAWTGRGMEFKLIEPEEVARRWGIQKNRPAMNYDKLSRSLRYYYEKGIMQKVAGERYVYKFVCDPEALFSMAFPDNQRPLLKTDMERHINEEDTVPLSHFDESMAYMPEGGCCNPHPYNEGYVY
Assay [11] concerns the target T6, ERF (Homo sapiens, UniProt P50548 1-548).
T6 sequence: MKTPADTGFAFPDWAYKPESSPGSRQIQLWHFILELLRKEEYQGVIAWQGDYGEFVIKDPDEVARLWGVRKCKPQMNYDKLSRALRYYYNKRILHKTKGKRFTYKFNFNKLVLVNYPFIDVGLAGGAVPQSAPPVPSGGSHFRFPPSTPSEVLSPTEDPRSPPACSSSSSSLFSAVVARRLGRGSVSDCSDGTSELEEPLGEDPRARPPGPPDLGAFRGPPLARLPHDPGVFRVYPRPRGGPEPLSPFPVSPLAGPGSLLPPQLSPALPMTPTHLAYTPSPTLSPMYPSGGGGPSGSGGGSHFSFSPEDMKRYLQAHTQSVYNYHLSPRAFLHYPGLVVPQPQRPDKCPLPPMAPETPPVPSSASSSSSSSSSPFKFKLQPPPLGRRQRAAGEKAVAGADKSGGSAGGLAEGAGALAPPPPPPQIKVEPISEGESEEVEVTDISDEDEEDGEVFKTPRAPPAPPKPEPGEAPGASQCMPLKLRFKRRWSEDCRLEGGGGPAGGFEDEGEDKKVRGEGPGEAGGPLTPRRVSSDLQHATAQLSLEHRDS
As to conditions: protein: recombinant; tags: N-terminal GST; dsDNA, one strand shown. The procedure, abridged:
as §1

Assay [12] addresses T7, ETV3L (Homo sapiens, UniProt Q6ZN32 1-361).
T7 sequence: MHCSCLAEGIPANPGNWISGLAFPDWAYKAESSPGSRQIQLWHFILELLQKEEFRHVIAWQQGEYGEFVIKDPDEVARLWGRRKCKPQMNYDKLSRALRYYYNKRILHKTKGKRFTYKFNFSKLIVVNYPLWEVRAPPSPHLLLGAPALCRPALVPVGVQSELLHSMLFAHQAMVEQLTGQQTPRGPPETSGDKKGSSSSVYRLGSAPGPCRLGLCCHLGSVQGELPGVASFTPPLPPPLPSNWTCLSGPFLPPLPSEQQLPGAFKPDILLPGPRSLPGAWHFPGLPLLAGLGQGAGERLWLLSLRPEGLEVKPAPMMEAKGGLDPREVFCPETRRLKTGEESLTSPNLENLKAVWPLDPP
As to conditions: protein: recombinant; tags: N-terminal GST; dsDNA, one strand shown. An outline of the steps: as §1

Assay [13] addresses T8, ETS2 (Homo sapiens, UniProt P15036 1-469).
T8 sequence: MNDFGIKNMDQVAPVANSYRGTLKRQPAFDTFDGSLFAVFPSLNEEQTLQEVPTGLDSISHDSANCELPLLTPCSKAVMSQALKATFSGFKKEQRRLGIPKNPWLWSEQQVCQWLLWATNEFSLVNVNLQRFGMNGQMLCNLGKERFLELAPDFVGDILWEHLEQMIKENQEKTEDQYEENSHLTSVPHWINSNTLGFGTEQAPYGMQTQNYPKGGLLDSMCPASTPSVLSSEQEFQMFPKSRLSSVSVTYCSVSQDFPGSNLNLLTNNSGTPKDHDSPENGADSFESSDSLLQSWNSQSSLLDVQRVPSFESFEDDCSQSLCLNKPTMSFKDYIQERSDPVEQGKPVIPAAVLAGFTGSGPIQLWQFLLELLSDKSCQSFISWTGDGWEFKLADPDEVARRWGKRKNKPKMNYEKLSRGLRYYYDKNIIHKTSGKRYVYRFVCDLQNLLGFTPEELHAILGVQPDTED
As to conditions: protein: recombinant; tags: N-terminal GST; dsDNA, one strand shown. The procedure, abridged: as §1

Assay [14] concerns the target T9, SPDEF (Homo sapiens, UniProt O95238 1-335).
T9 sequence: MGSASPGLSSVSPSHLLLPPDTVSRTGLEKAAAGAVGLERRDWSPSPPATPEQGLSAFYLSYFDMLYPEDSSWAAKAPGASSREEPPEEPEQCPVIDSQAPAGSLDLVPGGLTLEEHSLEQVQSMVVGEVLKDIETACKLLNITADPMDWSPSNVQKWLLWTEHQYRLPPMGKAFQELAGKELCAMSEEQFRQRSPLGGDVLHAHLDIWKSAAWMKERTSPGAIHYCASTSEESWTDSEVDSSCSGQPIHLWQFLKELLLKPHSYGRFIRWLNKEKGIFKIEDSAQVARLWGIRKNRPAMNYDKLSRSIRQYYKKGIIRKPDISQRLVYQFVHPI
As to conditions: protein: recombinant; tags: N-terminal GST; dsDNA, one strand shown. An outline of the steps: as §1

Assay [15] has as its target T10, ETV7 (Homo sapiens, UniProt Q9Y603 1-341).
T10 sequence: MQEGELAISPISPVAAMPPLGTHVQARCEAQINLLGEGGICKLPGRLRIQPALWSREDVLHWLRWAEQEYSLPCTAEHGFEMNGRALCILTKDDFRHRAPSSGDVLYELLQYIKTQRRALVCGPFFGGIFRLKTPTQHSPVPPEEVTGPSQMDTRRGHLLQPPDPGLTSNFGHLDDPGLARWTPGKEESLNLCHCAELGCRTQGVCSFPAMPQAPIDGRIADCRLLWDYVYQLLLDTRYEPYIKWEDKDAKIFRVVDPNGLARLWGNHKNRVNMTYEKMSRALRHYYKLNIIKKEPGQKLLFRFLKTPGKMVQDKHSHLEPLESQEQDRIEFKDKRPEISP
As to conditions: protein: recombinant; tags: N-terminal GST; dsDNA, one strand shown. An outline of the steps: as §1

For assay [16], the target named is T11, ELF5 (Homo sapiens, UniProt Q9UKW6-2 1-255).
T11 sequence: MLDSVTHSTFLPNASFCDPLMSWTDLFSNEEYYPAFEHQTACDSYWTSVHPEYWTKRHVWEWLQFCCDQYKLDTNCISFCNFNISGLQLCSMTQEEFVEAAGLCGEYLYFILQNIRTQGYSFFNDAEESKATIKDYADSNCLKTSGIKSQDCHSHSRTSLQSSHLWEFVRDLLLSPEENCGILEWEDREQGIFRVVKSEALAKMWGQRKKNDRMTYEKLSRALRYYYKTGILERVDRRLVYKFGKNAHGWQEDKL
As to conditions: protein: recombinant; tags: N-terminal GST; dsDNA, one strand shown. The procedure, abridged: as §1

Assay [17] addresses T12, ETV3 (Homo sapiens, UniProt P41162-2 1-143).
T12 sequence: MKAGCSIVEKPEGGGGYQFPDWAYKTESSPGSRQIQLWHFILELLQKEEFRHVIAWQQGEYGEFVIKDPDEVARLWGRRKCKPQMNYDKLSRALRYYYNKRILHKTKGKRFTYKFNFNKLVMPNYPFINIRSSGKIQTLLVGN
As to conditions: protein: recombinant; tags: N-terminal GST; dsDNA, one strand shown. An outline of the steps:
as §1

Assay [18] deals with ETV6 (Homo sapiens, UniProt P41212 1-452). Particulars: protein: recombinant; tags: N-terminal GST; dsDNA, one strand shown. An outline of the steps: as §1
Sequence of ETV6 (P41212 whole entry): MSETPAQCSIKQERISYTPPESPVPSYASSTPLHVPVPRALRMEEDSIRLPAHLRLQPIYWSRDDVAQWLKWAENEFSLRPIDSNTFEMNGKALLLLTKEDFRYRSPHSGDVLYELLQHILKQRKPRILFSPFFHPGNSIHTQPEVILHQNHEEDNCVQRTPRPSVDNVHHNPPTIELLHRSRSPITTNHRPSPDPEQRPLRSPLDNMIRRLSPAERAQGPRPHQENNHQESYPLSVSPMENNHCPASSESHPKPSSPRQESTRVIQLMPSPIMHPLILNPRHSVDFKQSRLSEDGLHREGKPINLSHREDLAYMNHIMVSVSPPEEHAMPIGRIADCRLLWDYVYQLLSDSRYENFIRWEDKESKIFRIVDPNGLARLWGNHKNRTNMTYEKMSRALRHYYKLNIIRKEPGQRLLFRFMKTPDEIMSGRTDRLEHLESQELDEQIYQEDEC

Sequence of HSF1 (Q00613 whole entry): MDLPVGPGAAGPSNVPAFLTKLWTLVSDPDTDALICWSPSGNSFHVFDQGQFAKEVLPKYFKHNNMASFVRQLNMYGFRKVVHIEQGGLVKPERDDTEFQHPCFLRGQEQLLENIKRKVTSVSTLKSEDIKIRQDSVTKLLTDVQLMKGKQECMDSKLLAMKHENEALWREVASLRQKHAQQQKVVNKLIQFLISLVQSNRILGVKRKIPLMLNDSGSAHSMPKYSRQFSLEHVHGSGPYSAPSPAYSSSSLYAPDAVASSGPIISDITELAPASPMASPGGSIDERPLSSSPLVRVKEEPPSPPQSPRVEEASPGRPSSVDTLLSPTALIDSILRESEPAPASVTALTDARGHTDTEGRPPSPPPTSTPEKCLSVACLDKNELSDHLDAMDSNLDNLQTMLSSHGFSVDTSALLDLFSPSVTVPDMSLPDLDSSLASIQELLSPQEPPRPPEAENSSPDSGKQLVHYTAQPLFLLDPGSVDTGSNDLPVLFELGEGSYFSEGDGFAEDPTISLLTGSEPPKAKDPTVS
Sequence of ETV5 (P41161 whole entry): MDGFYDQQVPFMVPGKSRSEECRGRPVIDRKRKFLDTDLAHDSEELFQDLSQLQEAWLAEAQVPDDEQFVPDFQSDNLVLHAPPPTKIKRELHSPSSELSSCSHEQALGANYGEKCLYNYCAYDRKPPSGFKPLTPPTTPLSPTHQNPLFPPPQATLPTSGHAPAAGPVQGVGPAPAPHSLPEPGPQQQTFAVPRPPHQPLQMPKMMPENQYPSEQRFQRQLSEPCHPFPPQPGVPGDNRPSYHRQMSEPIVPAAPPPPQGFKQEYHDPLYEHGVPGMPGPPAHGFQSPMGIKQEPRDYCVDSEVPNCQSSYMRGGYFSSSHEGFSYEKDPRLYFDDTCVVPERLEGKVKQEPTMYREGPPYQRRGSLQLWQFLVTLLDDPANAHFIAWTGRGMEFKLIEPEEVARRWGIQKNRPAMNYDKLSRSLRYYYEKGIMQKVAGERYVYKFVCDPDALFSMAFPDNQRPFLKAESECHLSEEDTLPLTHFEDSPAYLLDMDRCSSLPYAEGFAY
Sequence of ELF4 (Q99607 whole entry): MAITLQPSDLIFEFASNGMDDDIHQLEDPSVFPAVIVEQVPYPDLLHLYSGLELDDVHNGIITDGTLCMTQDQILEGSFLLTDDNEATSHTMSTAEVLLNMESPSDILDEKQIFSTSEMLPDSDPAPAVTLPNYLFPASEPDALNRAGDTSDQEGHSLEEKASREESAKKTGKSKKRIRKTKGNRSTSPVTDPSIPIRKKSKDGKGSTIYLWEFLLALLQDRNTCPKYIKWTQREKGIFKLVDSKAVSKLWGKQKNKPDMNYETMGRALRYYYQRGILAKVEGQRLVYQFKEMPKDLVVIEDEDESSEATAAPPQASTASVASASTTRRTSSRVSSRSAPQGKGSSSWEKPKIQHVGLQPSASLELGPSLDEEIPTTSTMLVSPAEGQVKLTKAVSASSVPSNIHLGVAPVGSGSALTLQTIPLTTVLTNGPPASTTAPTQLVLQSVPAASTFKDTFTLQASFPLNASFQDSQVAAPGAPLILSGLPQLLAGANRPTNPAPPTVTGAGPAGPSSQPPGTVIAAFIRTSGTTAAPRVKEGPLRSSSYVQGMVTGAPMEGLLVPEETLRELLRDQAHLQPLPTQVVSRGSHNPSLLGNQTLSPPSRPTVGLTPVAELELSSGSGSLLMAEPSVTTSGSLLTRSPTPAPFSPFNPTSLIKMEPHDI

In the case of ATAATC, the binding signal was 1.1 fold enrichment (6-mer frequency, TF over GST control) in assay [1]; 1.17 fold enrichment (6-mer frequency, TF over GST control) in [2]; 2.86 fold enrichment (6-mer frequency, TF over GST control) in [3]; 1.16 fold enrichment (6-mer frequency, TF over GST control) in [4]; 1.13 fold enrichment (6-mer frequency, TF over GST control) in assay [5]; 1.13 fold enrichment (6-mer frequency, TF over GST control) in assay [6]. Further, the binding signal in assay [7] is 1.21 fold enrichment (6-mer frequency, TF over GST control); in assay [8], 1.15 fold enrichment (6-mer frequency, TF over GST control); in assay [9], 4.71 fold enrichment (6-mer frequency, TF over GST control); in assay [10], 1.12 fold enrichment (6-mer frequency, TF over GST control); in [11], 1.2 fold enrichment (6-mer frequency, TF over GST control); in assay [12] it was 1.16 fold enrichment (6-mer frequency, TF over GST control). Moreover, the binding signal is 1.16 fold enrichment (6-mer frequency, TF over GST control) in [13]; 1.17 fold enrichment (6-mer frequency, TF over GST control) in assay [14]; 1.14 fold enrichment (6-mer frequency, TF over GST control) in assay [15]; 1.13 fold enrichment (6-mer frequency, TF over GST control) in [16]; 1.15 fold enrichment (6-mer frequency, TF over GST control) in assay [17]; 1.19 fold enrichment (6-mer frequency, TF over GST control) in assay [18].

(Values after paper PMC7862700, “An all-to-all approach to the identification of sequence-specific readers for epigenetic DNA modifications on cytosine”.)
